Records with an inconclusive call do not appear. Active and inactive are the calls of the source. Rule for the calls: active = hit-call score of the fitted dose curve at least 0.9, where 1 is the maximum; inconclusive = response in the unintended direction; inactive = score below 0.9.

Results on 16 compounds are retold here after PubChem BioAssay (EPA / NIEHS).

human Peripheral-type Benzodiazepine Receptor (PBR), TSPO (gene 706), sequence (P30536 whole entry, looked up): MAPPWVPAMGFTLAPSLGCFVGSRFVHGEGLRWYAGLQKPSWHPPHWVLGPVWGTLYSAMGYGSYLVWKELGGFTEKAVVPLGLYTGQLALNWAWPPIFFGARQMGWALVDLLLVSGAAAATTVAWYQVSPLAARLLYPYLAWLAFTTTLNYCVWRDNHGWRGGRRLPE

This assay addresses human Peripheral-type Benzodiazepine Receptor (PBR), TSPO (gene 706) (UniProt P30536). Briefly: NVS_MP_hPBR: NovaScreen (NVS) Membrane Protein Assay for human Peripheral-type Benzodiazepine Receptor (PBR) (AID 2283331). As for the experimental part:
NVS_MP_hPBR is a biochemical, single-readout assay that uses extracted gene-proteins from Human colonic cell membranes in a tissue-based cell-free assay. Measurements were taken 1 hour after chemical dosing in a 48-well plate.NVS_MP_hPBR is one of one assay component(s) measured or calculated from the NVS_MP_hPBR assay. It is designed to make measurements of radioligand binding, a form of binding reporter, as detected with scintillation counting signals by Filter-based radiodetection technology.Data from the assay component NVS_MP_hPBR was analyzed into 1 assay endpoint. This assay endpoint, NVS_MP_hPBR, was analyzed in the positive analysis fitting direction relative to DMSO as the negative control and baseline of activity. Using a type of binding reporter, loss-of-signal activity can be used to understand changes in the binding as they relate to the gene TSPO. Furthermore, this assay endpoint can be referred to as a primary readout, because the performed assay has only produced 1 assay endpoint. To generalize the intended target to other relatable targets, this assay endpoint is annotated to the transporter intended target family, where the subfamily is cholesterol transporter.
Binding assays used specific radioligands (tritiated, iodinated) with non-radioactive competitive displacement ligands in agonist or antagonist protocols (as indicated) and various reference compounds and inhibitors to titrate specific binding to receptors and transporters. Most enzyme assays (CYPs, kinases, phosphatases, proteases, HDACs) used recombinant protein and specific substrates (fluorescence mostly, some colorimetric and radioactive) and inhibitors, followed by a biochemical separation of substrate and product. All assays for the biochemical HTS were initially run in duplicate at a single concentration (10 uM for CYP450 assays and 25 uM for all others). […] Each assay was run with positive and negative controls, and concurrent controls on every plate. The follow-up (secondary) screen tested active chemical-pairs in concentration series, as well as a few additional assays not tested in the primary screen, some selected negative inactives, and several cases re-run in the concentration series for confirmatory purposes.
As for `CCCC(=O)OCC(COC(=O)CCC)OC(=O)CCC`, the compound was called inactive.

Usually AC50 stands for the midpoint of the concentration-response curve, whichever way the signal moves. For the compound `CC(C)Nc1ccc(NC(C)C)c2c1C(=O)c1ccccc1C2=O`, the AC50 is 3.66 µM (active).

With `O=C=Nc1cccc2c(N=C=O)cccc12`, the AC50 is 0.353 µM (active).

As to `CCCCCCCCCCCCCC[P+](CCCC)(CCCC)CCCC`, the AC50 is 3.52 µM (active).

In the case of `Cc1ccc(S(=O)(=O)C(I)I)cc1`, the AC50 was 23.2 µM (active).

As for `CCN=C1C=CC(=C(c2ccc(N(CC)CC)cc2)c2ccc(N(CC)CC)cc2)c2ccccc21`, the AC50 is 0.0669 µM (active).

With `CCN=c1cc2oc3cc(NCC)c(C)cc3c(-c3ccccc3C(=O)OCC)c-2cc1C`, the concentration at half-maximal activity (AC50) was 0.443 µM (active).

As to `CCCCCCCCCCCCC[N+](C)(C)Cc1ccccc1`, the half-maximal activity concentration (AC50) was 25.5 µM (active).

Turning to `CCN(CC)c1ccc2c(c1)Oc1cc(N(CC)CC)ccc1C21OC(=O)c2ccccc21`, the compound was classed as inactive.

Turning to `O=C=NCc1cccc(CN=C=O)c1`, the AC50 was 4.21 µM (active).

Consider `O=C1c2c(O)ccc(Nc3ccc(CCO)cc3)c2C(=O)c2c([N+](=O)[O-])ccc(O)c21`, for which the concentration at half-maximal activity (AC50) is 9.9 µM (active).

Take `CCCCCCCC/C=C\CCCCCCCC(=O)N(C)CC(=O)O`: the call was inactive.

Take `CCCCCCCCCc1ccc(OCCO)cc1`: the AC50 was 2.84 µM (active).

With `CCN(CC)c1ccc(C=O)c(O)c1`, the compound was called inactive.

Consider `CCCCCCCC/C=C\CCCCCCCC(=O)OCC(O)CO` (stereo unspecified), for which the half-maximal activity concentration (AC50) is 25 µM (active).

In the case of `CCN(CC)c1ccc(C=O)cc1`, the compound was classed as inactive.
